Inconclusive results are not listed. Unmarked numbers belong to inactive results. Activity calls are given as the source filed them. The call rests on the fitted dose curve; in most records, active means well fitted cell-killing curve with a large enough effect in the repeat runs; inconclusive means weak or mixed curves, or effect the other way; inactive means flat fitted curve, though single readings scatter.
Experiment: cAMP Responsive Elements (CRE) small molecule antagonists, cell-based qHTS assay: qHTS cell viability counter screen (AID 2060913); further: nearly all actives have a fitted effect of over 40% in size
Conditions: CRE-bla HEK293T viability, CellTiter-Glo luminescence, 5 h; series mostly up to 92.4 µM; viability change, negative = cytotoxic: at the top concentration
Procedure, shortened: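 HEK293T CRE-bla, 2,000 cells/well, 18 h preincubation; cpd in DMSO + NKH477 0.25 uM final, 3 h 37 C/5% CO2; LiveBLAzer 2 h RT, then CellTiter-Glo 30 min RT, luminescence.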
On the % scale 0 is the no-effect control and ±100 the full control effect.

With `CCn1cc(C(=O)O)c(=O)c2cc3c(cc21)OCO3` the Potency was “inactive”.
In the case of `CCCCCCCCCCCO`, the Potency is reported as “inactive”.
In the case of `CCCCC/C=C/C=C/C=O`, the Potency is reported as “inactive”.
In the case of `CCCOC(=O)NCCCN(C)C`, the Potency is reported as “inactive”.
With `CC(=O)Nc1nnc(S(N)(=O)=O)s1` the Potency was “inactive”.

Compared with `Clc1ccccc1-c1nc(-c2ccncc2)no1`, `CCOC(=O)c1ccc(C#Cc2ccc3c(c2)C(C)(C)CCS3)nc1` is higher in “viability change, negative = cytotoxic” value: 0.0707% [at 42.5 µM] for the first, 10.1% [at 42.5 µM] for the second.

With `C/C=C1\C(=O)C[C@H]2[C@@H]3CCC4=CC(=O)CC[C@]4(C)[C@H]3CC[C@]12C` the “viability change, negative = cytotoxic” value was -1.01% [at 42.5 µM].

First: COc1ccc(N=Nc2cc(C)c(N=Nc3ccc(S(=O)(=O)O)cc3)cc2OC)cc1
Second: CC(C)NC(=O)c1ccccc1N
The “viability change, negative = cytotoxic” value of the first is higher: 1.27% for the first, 0.608% for the second.

Going from `CCC(=O)OC(C)(C)C1CC=C(C)CC1` (configuration not stated) to `CCOC(C)=O`, the “viability change, negative = cytotoxic” value rises from -10.6% to 10.5%.

Going from `CCCCCCCCCOC(=O)c1ccccc1C(=O)OCCCCCCCCC` to `CCCCCCCCCCCCSC`, the “viability change, negative = cytotoxic” value falls from 3.75% to -0.514%.

Compared with `CCCCN(CCO)CCCC`, `CC(=N\O)/C(C)=N/O` is lower in “viability change, negative = cytotoxic” value: -3.15% for the first, -4.62% for the second.

`CCN1CCN(c2cc(-c3ccc(F)cc3)c3c(n2)CCCCCC3)CC1` showed a viability change, negative = cytotoxic of -3.64% [at 18.9 µM].

Experiment: cAMP Responsive Elements (CRE) small molecule agonists, cell-based qHTS assay: qHTS cell viability counter screen (AID 2060914); further: potency means the concentration at half of the fitted maximal effect;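 further: viability read after 3 h of compound exposure; nearly all actives have a fitted effect of over 50% in size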
Conditions: CRE-bla HEK293T viability, CellTiter-Glo luminescence, 5 h; series mostly up to 92.4 µM; activity change, negative = cytotoxicity: at the top concentration
Procedure, shortened: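 HEK 293T CRE-bla; DMEM + 10% dialyzed FBS, 25 mM HEPES; 18 h pre-incubation; compound 3 h, 37 °C/5% CO2; CellTiter-Glo added after reporter read; luminescence after 30 min RT.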

First: C/C=C(\C)C(C)=O
Second: COC(=O)CC(=O)C(C)(C)C
The “activity change, negative = cytotoxicity” value of the first is higher: 1.36% for the first, -5.32% for the second.

Going from `CCCCCCCCCCCCN1CCCCCC1=O` to `CCCCCCCCCCCCSC`, the “activity change, negative = cytotoxicity” value rises from -11.2% to 7.64%.

Going from `Cc1cc(C)c(O)c(C(C)(C)C)c1` to `CC(CCO)CC(C)(C)C` (configuration not stated), the “activity change, negative = cytotoxicity” value falls from 0.976% to -0.167%.

Compared with `C=CC(=O)OCCOC(=O)CCC(=O)O`, `CCCCCCOC(=O)CC(CC(=O)OCCCCCC)(OC(=O)CCC)C(=O)OCCCCCC` is higher in “activity change, negative = cytotoxicity” value: 0.827% for the first, 4.47% for the second.

Going from `CCOc1ccc(O)cc1` to `CCOc1ccccc1OCC`, the “activity change, negative = cytotoxicity” value rises from -1.55% to 21.4%.

Going from `O=Cc1cccc([N+](=O)[O-])c1` to `CC(C)NC(=O)c1ccccc1N`, the “activity change, negative = cytotoxicity” value rises from -15.9% to 1.35%.

Compared with `O=C1C=CCCC1`, `ON=C1CCCCC1` is lower in “activity change, negative = cytotoxicity” value: 8.67% for the first, -0.674% for the second.

First: CS(C)=O
Second: CC(=N\O)/C(C)=N/O
The “activity change, negative = cytotoxicity” value of the first is lower: -14.9% for the first, 2.43% for the second.

Going from `CCN(Cc1cccnc1)C(=O)c1cccc(Cl)c1[C@]1(C)C(=O)N(Cc2ccc(OC)cc2OC)c2ccc(Cl)cc21` to `COc1ccc(N=Nc2cc(C)c(N=Nc3ccc(S(=O)(=O)O)cc3)cc2OC)cc1`, the “activity change, negative = cytotoxicity” value falls from 2.55% to -2.39%.

First: CCn1cc(C(=O)O)c(=O)c2cc3c(cc21)OCO3
Second: CCCCCCCCCOC(=O)c1ccccc1C(=O)OCCCCCCCCC
The “activity change, negative = cytotoxicity” value of the first is lower: -16.8% for the first, 2.61% for the second.

Compared with `CCC(=O)OC(C)(C)C1CC=C(C)CC1` (configuration not stated), `CCCCN(CCO)CCCC` is lower in “activity change, negative = cytotoxicity” value: -8.67% for the first, -21.3% for the second.

First: O=C(N/N=C/c1ccccc1O)c1ccncc1
Second: Clc1ccccc1-c1nc(-c2ccncc2)no1
The “activity change, negative = cytotoxicity” value of the first is higher: -1.61% [at 42.5 µM] for the first, -15% [at 42.5 µM] for the second.

Compared with `CCCCOc1cc(C(=O)NCCN(CC)CC)c2ccccc2n1`, `CCOC(=O)c1ccc(C#Cc2ccc3c(c2)C(C)(C)CCS3)nc1` is lower in “activity change, negative = cytotoxicity” value: 0.579% [at 42.5 µM] for the first, -7.05% [at 42.5 µM] for the second.

Going from `CCN[C@H]1C[C@H](C)S(=O)(=O)c2sc(S(N)(=O)=O)cc21` to `C/C=C1\C(=O)C[C@H]2[C@@H]3CCC4=CC(=O)CC[C@]4(C)[C@H]3CC[C@]12C`, the “activity change, negative = cytotoxicity” value falls from 13.9% [at 42.5 µM] to 0% [at 42.5 µM].

In the case of `NNCCc1ccccc1`, the Potency is reported as “inactive”.
For `O=C1NC(=O)C(c2ccccc2)(c2ccccc2)N1`, the Potency was “inactive”.
In the case of `C[Si](O[Si](C)(C)C)O[Si](C)(C)C`, the Potency is reported as “inactive”.
For `COc1cc([C@H]2Oc3cc([C@H]4Oc5cc(O)cc(O)c5C(=O)[C@@H]4O)ccc3O[C@@H]2CO)ccc1O`, the Potency was “inactive”.
With `CCCCCCCCCCCO` the Potency was “inactive”.
With `CCOC(C)=O` the Potency was 24.5 µM (active).
In the case of `CCCCC/C=C/C=C/C=O`, the Potency is reported as “inactive”.
For `CCCOC(=O)NCCCN(C)C`, the Potency was “inactive”.
In the case of `CC(=O)Nc1nnc(S(N)(=O)=O)s1`, the Potency is reported as “inactive”.

Going from `CCn1cc(C(=O)O)c(=O)c2cc(F)c(N3CCN(C)CC3)cc21` to `CCN1CCN(c2cc(-c3ccc(F)cc3)c3c(n2)CCCCCC3)CC1`, the activity change, negative = cytotoxicity falls from 12% [at 18.9 µM] to -20.1% [at 18.9 µM].

In the case of `CN1CCN(CC(=O)N2c3ccccc3C(=O)Nc3cccnc32)CC1`, the activity change, negative = cytotoxicity is reported as 0.984% [at 8.39 µM].

From PubChem BioAssay (Tox21)
